Among all 5,500 compounds or so, about 2,000 (36%) were called active. Roughly 18% stayed inconclusive and do not appear here. Rule as the data show it: active = normalized growth mostly below about 0.91 (no sharp cut-off); inconclusive = no clear call, values can overlap the other calls; inactive = mostly above about 0.92. The list shows a part of the results.
Assay: chemical genetic growth profiling, strain panel (AID 1159580);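 also: tested at 20 µM; growth read once vehicle control cultures reached saturation at 30 °C; 1 = growth at the plate median or of vehicle wells; lower values mean less growth of the strain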
Conditions: growth OD

Measured: normalized growth

O=C(O)/C=C/C(=O)Nc1ccc(-n2nc(C(F)(F)F)cc2C(F)(F)F)cc1
inactive: S. cerevisiae deletion strains, locus YAL013W, strain DEP1, active compounds read low 0.987 | S. cerevisiae deletion strains, locus YBR229C, strain ROT2, active compounds read low 1 | S. cerevisiae deletion strains, locus YCL061C, strain MRC1, active compounds read low 1.01 | S. cerevisiae deletion strains, locus YDL101C, strain DUN1, active compounds read low 0.97 | S. cerevisiae deletion strains, locus YDL134C, strain PPH21, active compounds read low 1.02 | S. cerevisiae deletion strains, locus YDR150W, strain NUM1, active compounds read low 0.992 | S. cerevisiae deletion strains, locus YEL061C, strain CIN8, active compounds read low 1.03 | S. cerevisiae deletion strains, locus YGR078C, strain PAC10, active compounds read low 1.01 | S. cerevisiae deletion strains, locus YHR030C, strain SLT2, active compounds read low 1.11 | S. cerevisiae deletion strains, locus YHR087W, strain rtc3, active compounds read low 0.995 | S. cerevisiae deletion strains, locus YJL187C, strain SWE1, active compounds read low 1.01 | S. cerevisiae deletion strains, locus YJR043C, strain POL32, active compounds read low 1 | S. cerevisiae deletion strains, locus YJR075W, strain HOC1, active compounds read low 1.08 | S. cerevisiae deletion strains, locus YKL190W, strain CNB1, active compounds read low 1.02 | S. cerevisiae deletion strains, locus YLR039C, strain RIC1, active compounds read low 1.04 | S. cerevisiae deletion strains, locus YLR058C, strain SHM2 (second series), active compounds read low 1.02 | S. cerevisiae deletion strains, locus YLR085C, strain ARP6, active compounds read low 1.07 | S. cerevisiae deletion strains, locus YLR262C, strain YPT6, active compounds read low 1.03 | S. cerevisiae deletion strains, locus YML094W, strain GIM5, active compounds read low 1.02 | S. cerevisiae deletion strains, locus YMR219W, strain ESC1, active compounds read low 1.01 | S. cerevisiae deletion strains, locus YMR263W, strain SAP30, active compounds read low 1.02 | S. cerevisiae deletion strains, locus YMR307W, strain GAS1, active compounds read low 1.14 | S. cerevisiae deletion strains, locus YNL128W, strain TEP1, active compounds read low 1.02 | S. cerevisiae deletion strains, locus YNL153C, strain GIM3, active compounds read low 0.989 | S. cerevisiae deletion strains, locus YNL298W, strain CLA4 (second series), active compounds read low 1.05 | S. cerevisiae deletion strains, locus YNL322C, strain KRE1, active compounds read low 1 | S. cerevisiae deletion strains, locus YNR030W, strain Alg12, active compounds read low 1.02 | S. cerevisiae deletion strains, locus YOL006C, strain TOP1, active compounds read low 1.09 | S. cerevisiae deletion strains, locus YPL055C, strain LGE1, active compounds read low 1 | S. cerevisiae deletion strains, locus YPL241C, strain CIN2, active compounds read low 1.01 | S. cerevisiae deletion strains, locus YPR135W, strain CTF4, active compounds read low 1.06 | S. cerevisiae strains, strain wild type, active compounds read low 1.02
